# Laboratory results from PubChem BioAssay (NCI).
# The panel holds about 79,000 compounds, 15% with a hit somewhere; the sample as a whole holds those more often. Values without a mark were called inactive. Active and inactive are the calls of the source. Rule as the data show it: active = growth inhibition above about 70%; inactive = the rest.
# Assay: NCI Yeast Anticancer Drug Screen. Data for the mlh1 rad18 strain (AID 175)
# Conditions: S. cerevisiae mlh1 rad18 strain growth inhibition; at 50.0 µM; hits give high values
# Method in brief: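 Inhibition values reflect reduced growth of mutant yeast versus vehicle-treated controls following compound exposure; the mutations affect DNA damage repair.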
row,Structure (SMILES),growth inhibition
1,c1ccc([B-](c2ccccc2)(c2ccccc2)c2ccccc2)cc1,98.5% (active)
2,[Fe+2].c1cc[cH-]c1.c1ccc(-c2ccc[cH-]2)cc1,19%
3,O=C(CC1(O)CCCCC1)OC1CCCC1,6.2%
4,OC1(c2ccccc2)c2ccccc2Sc2ccccc21,99.1% (active)
5,CC(CN(C)C)C(=O)/C=C/c1ccc(C(C)C)cc1 (configuration not stated),91.4% (active)
6,CSc1cccc(N2C(=O)C=CC2=O)c1,92.5% (active)
7,O=c1c2ccccc2nc(-c2ccccc2)n1NC(=S)Nc1ccc(Cl)cc1[N+](=O)[O-],25.8%
8,COc1ccc(OC(C)=O)c2c1CCC=CC2=O,74% (active)
9,CC(=O)Nc1ccc2c(c1)Cc1cccc(F)c1-2,32.1%
10,CCC(c1ccc(O)cc1)C(O)(CC)c1ccc(O)cc1 (configuration not stated),14.3%
11,Cn1c(-c2ccccc2)c(CCNC(=O)C2CCC2)c2ccccc21,75.2% (active)
12,FC(F)(F)c1ccccc1NC(=S)SCc1ccco1,88.3% (active)
13,O=[N+]([O-])C1=Cc2cc(Cl)ccc2OC1c1cccc2ccccc12 (configuration not stated),75.8% (active)
14,NC(=O)c1c(Cl)nc2n1CCS2,0.15%
15,CCCCCC(C)C1=NC(C)(C)CC(C)O1 (configuration not stated),12.1%
16,CCCCCCCCCCCCCCCCN(C)c1ccc(S(=O)(=O)O)cc1[N+](=O)[O-],80.1% (active)
17,O=C(c1cccnc1)N(C1CCCCC1)C1CCCCC1,-2.25%
